In paper PMC11006913:
Substitutions are numbered along the chain they refer to.

How the values were obtained:
Experiment in all cases: PBM; 200 nM protein, PBS
Conditions in all cases: dsDNA, one strand shown
[1] = molecular target: T1, VENTX (Homo sapiens, UniProt O95231 78-163, R121Q)
T1 sequence: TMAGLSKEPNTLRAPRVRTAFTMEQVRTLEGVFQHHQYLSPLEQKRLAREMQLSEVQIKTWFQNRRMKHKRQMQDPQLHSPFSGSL

[2] = molecular target: T2, VENTX (Homo sapiens, UniProt O95231 78-163)
T2 sequence: T1 sequence with Q44R

[3] = molecular target: T3, VENTX (Homo sapiens, UniProt O95231 78-163, Y115F)
T3 sequence: T1 sequence with Y38F, Q44R

[4] = molecular target: HOXA2 (Homo sapiens, UniProt O43364 129-215, R185T)
[5] = molecular target: HOXA2 (Homo sapiens, UniProt O43364 129-215, R185K)
[6] = molecular target: HOXA2 (Homo sapiens, UniProt O43364 129-215, Y150S)
[7] = molecular target: HOXA2 (Homo sapiens, UniProt O43364 129-215)
[8] = molecular target: HOXD13 (Homo sapiens, UniProt P35453 263-343)
[9] = molecular target: HOXD13 (Homo sapiens, UniProt P35453 263-343, T313A)
[10] = molecular target: HOXD13 (Homo sapiens, UniProt P35453 263-343, T313R)
[11] = molecular target: MSX2 (Homo sapiens, UniProt P35548 130-214, R199I)
[12] = molecular target: MSX2 (Homo sapiens, UniProt P35548 130-214)
[13] = molecular target: MSX2 (Homo sapiens, UniProt P35548 130-214, F161Y)
[14] = molecular target: HOXB9 (Homo sapiens, UniProt P17482 171-250, T197M)
[15] = molecular target: HOXC9 (Homo sapiens, UniProt P31274 178-260, K195R)
[16] = molecular target: HOXA7 (Homo sapiens, UniProt P31268 116-202)
[17] = molecular target: HOXC10 (Homo sapiens, UniProt Q9NYD6 254-340)
[18] = molecular target: HOXB6 (Homo sapiens, UniProt P17509 132-218, K202E)
[19] = molecular target: HOXC9 (Homo sapiens, UniProt P31274 178-260)
[20] = molecular target: HOXC9 (Homo sapiens, UniProt P31274 178-260, R193K)
[21] = molecular target: HOXC10 (Homo sapiens, UniProt Q9NYD6 254-340, K271E)
[22] = molecular target: HOXC9 (Homo sapiens, UniProt P31274 178-260, R222W)
[23] = molecular target: HOXA7 (Homo sapiens, UniProt P31268 116-202, W177C)
[24] = molecular target: HOXB6 (Homo sapiens, UniProt P17509 132-218)
[25] = molecular target: ALX4 (Homo sapiens, UniProt Q9H161 200-286, Q225E)
[26] = molecular target: HOXB9 (Homo sapiens, UniProt P17482 171-250)
[27] = molecular target: HOXB9 (Homo sapiens, UniProt P17482 171-250, R186Q)
[28] = molecular target: VAX1 (Homo sapiens, UniProt Q5SQQ9 86-172)
[29] = molecular target: VAX1 (Homo sapiens, UniProt Q5SQQ9 86-172, T142I)
[30] = molecular target: HOXA4 (Homo sapiens, UniProt Q00056 201-287, W262F)
[31] = molecular target: VAX1 (Homo sapiens, UniProt Q5SQQ9 86-172, K157R)
VAX1 (Homo sapiens, UniProt Q5SQQ9 86-172, K157R), sequence (Q5SQQ9 86-172 K157R): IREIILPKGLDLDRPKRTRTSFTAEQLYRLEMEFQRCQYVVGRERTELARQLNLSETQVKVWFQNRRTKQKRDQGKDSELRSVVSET

HOXC10 (Homo sapiens, UniProt Q9NYD6 254-340, K271E), sequence (Q9NYD6 254-340 K271E): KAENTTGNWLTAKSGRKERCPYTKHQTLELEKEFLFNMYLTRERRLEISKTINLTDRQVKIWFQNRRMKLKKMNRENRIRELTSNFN
HOXB9 (Homo sapiens, UniProt P17482 171-250, T197M), sequence (P17482 171-250 T197M): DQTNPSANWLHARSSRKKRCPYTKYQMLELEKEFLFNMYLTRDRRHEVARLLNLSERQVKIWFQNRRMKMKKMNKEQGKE
HOXD13 (Homo sapiens, UniProt P35453 263-343), sequence (P35453 263-343): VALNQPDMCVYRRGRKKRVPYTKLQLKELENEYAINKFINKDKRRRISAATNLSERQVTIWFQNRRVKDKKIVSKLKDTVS
HOXC9 (Homo sapiens, UniProt P31274 178-260, R222W), sequence (P31274 178-260 R222W): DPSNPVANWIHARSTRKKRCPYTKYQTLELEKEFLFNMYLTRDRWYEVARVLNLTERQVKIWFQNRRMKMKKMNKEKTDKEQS
HOXC10 (Homo sapiens, UniProt Q9NYD6 254-340), sequence (Q9NYD6 254-340): as the sequence (Q9NYD6 254-340 K271E) above, with E18K counted along it
HOXC9 (Homo sapiens, UniProt P31274 178-260, R193K), sequence (P31274 178-260 R193K): as the sequence (P31274 178-260 R222W) above, with R16K, W45R counted along it
HOXD13 (Homo sapiens, UniProt P35453 263-343, T313A), sequence (P35453 263-343 T313A): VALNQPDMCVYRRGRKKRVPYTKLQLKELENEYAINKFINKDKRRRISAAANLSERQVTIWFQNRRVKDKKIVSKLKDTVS
HOXC9 (Homo sapiens, UniProt P31274 178-260), sequence (P31274 178-260): as the sequence (P31274 178-260 R222W) above, with W45R counted along it
HOXD13 (Homo sapiens, UniProt P35453 263-343, T313R), sequence (P35453 263-343 T313R): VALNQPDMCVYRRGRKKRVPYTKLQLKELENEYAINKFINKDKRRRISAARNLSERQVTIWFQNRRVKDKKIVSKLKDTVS
HOXC9 (Homo sapiens, UniProt P31274 178-260, K195R), sequence (P31274 178-260 K195R): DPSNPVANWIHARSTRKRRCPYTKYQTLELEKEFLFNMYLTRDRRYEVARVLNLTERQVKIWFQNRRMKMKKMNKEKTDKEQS
MSX2 (Homo sapiens, UniProt P35548 130-214, R199I), sequence (P35548 130-214 R199I): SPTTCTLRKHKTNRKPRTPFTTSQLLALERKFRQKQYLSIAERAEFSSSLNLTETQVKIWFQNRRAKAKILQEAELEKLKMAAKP
HOXB6 (Homo sapiens, UniProt P17509 132-218, K202E), sequence (P17509 132-218 K202E): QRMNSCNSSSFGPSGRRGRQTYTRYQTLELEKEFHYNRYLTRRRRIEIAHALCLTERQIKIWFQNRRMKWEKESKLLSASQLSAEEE
HOXA7 (Homo sapiens, UniProt P31268 116-202, W177C), sequence (P31268 116-202 W177C): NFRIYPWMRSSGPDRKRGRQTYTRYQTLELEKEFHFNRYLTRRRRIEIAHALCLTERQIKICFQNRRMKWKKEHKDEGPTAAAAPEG
HOXA7 (Homo sapiens, UniProt P31268 116-202), sequence (P31268 116-202): as the sequence (P31268 116-202 W177C) above, with C62W counted along it
MSX2 (Homo sapiens, UniProt P35548 130-214, F161Y), sequence (P35548 130-214 F161Y): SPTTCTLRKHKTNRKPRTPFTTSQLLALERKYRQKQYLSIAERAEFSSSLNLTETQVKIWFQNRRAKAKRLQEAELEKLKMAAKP
MSX2 (Homo sapiens, UniProt P35548 130-214), sequence (P35548 130-214): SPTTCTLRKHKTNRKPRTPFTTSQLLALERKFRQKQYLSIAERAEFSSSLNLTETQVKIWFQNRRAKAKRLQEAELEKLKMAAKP
HOXB9 (Homo sapiens, UniProt P17482 171-250), sequence (P17482 171-250): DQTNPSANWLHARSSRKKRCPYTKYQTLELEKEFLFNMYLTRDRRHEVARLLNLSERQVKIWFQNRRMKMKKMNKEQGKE
HOXB9 (Homo sapiens, UniProt P17482 171-250, R186Q), sequence (P17482 171-250 R186Q): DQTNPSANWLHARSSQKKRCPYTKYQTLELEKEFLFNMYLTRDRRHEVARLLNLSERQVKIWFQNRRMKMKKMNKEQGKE
HOXB6 (Homo sapiens, UniProt P17509 132-218), sequence (P17509 132-218): as the sequence (P17509 132-218 K202E) above, with E71K counted along it
HOXA2 (Homo sapiens, UniProt O43364 129-215, Y150S), sequence (O43364 129-215 Y150S): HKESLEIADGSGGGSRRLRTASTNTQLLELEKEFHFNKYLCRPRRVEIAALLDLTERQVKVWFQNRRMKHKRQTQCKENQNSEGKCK
ALX4, sequence (Q9H161 200-286 Q225E): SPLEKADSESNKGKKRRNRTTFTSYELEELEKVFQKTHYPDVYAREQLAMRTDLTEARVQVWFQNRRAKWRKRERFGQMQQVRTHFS
VAX1 (Homo sapiens, UniProt Q5SQQ9 86-172, T142I), sequence (Q5SQQ9 86-172 T142I): as the sequence (Q5SQQ9 86-172 K157R) above, with T57I, R72K counted along it
HOXA2 (Homo sapiens, UniProt O43364 129-215), sequence (O43364 129-215): as the sequence (O43364 129-215 Y150S) above, with S22Y counted along it
HOXA4, sequence (Q00056 201-287 W262F): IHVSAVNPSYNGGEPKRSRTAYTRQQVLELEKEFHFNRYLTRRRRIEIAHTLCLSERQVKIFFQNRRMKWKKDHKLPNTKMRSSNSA
VAX1 (Homo sapiens, UniProt Q5SQQ9 86-172), sequence (Q5SQQ9 86-172): as the sequence (Q5SQQ9 86-172 K157R) above, with R72K counted along it
HOXA2 (Homo sapiens, UniProt O43364 129-215, R185T), sequence (O43364 129-215 R185T): as the sequence (O43364 129-215 Y150S) above, with S22Y, R57T counted along it
HOXA2 (Homo sapiens, UniProt O43364 129-215, R185K), sequence (O43364 129-215 R185K): as the sequence (O43364 129-215 Y150S) above, with S22Y, R57K counted along it

## GCTTATTA
[1]
  binding signal: 10.2 upbm affinity estimate (log intensity, higher = more binding, comparable within an allelic series)
[2]
  binding signal: 10.8 upbm affinity estimate (log intensity, higher = more binding, comparable within an allelic series)
[3]
  binding signal: 10.3 upbm affinity estimate (log intensity, higher = more binding, comparable within an allelic series)
[4]
  binding signal: 10.9 upbm affinity estimate (log intensity, higher = more binding, comparable within an allelic series)
[5]
  binding signal: 12.2 upbm affinity estimate (log intensity, higher = more binding, comparable within an allelic series)
[6]
  binding signal: 10.7 upbm affinity estimate (log intensity, higher = more binding, comparable within an allelic series)
[7]
  binding signal: 10.7 upbm affinity estimate (log intensity, higher = more binding, comparable within an allelic series)

## ACTTATAA
[1]
  binding signal: 9.95 upbm affinity estimate (log intensity, higher = more binding, comparable within an allelic series)
[2]
  binding signal: 10.5 upbm affinity estimate (log intensity, higher = more binding, comparable within an allelic series)
[3]
  binding signal: 10 upbm affinity estimate (log intensity, higher = more binding, comparable within an allelic series)
[8]
  binding signal: 11.3 upbm affinity estimate (log intensity, higher = more binding, comparable within an allelic series)
[9]
  binding signal: 11 upbm affinity estimate (log intensity, higher = more binding, comparable within an allelic series)

## CGCCCGGA
[1]
  binding signal: 7.98 upbm affinity estimate (log intensity, higher = more binding, comparable within an allelic series)
[2]
  binding signal: 7.85 upbm affinity estimate (log intensity, higher = more binding, comparable within an allelic series)
[3]
  binding signal: 8.06 upbm affinity estimate (log intensity, higher = more binding, comparable within an allelic series)
[10]
  binding signal: 9.55 upbm affinity estimate (log intensity, higher = more binding, comparable within an allelic series)
[8]
  binding signal: 9.51 upbm affinity estimate (log intensity, higher = more binding, comparable within an allelic series)
[9]
  binding signal: 9.62 upbm affinity estimate (log intensity, higher = more binding, comparable within an allelic series)

## CCGCGGTC
[1]
  binding signal: 7.69 upbm affinity estimate (log intensity, higher = more binding, comparable within an allelic series)
[2]
  binding signal: 7.87 upbm affinity estimate (log intensity, higher = more binding, comparable within an allelic series)
[3]
  binding signal: 7.89 upbm affinity estimate (log intensity, higher = more binding, comparable within an allelic series)
[11]
  binding signal: 9.33 upbm affinity estimate (log intensity, higher = more binding, comparable within an allelic series)
[12]
  binding signal: 9.33 upbm affinity estimate (log intensity, higher = more binding, comparable within an allelic series)
[13]
  binding signal: 9.33 upbm affinity estimate (log intensity, higher = more binding, comparable within an allelic series)

## CCTGGCTC
[1]
  binding signal: 8.01 upbm affinity estimate (log intensity, higher = more binding, comparable within an allelic series)
[2]
  binding signal: 8.1 upbm affinity estimate (log intensity, higher = more binding, comparable within an allelic series)
[3]
  binding signal: 8.06 upbm affinity estimate (log intensity, higher = more binding, comparable within an allelic series)
[11]
  binding signal: 9.46 upbm affinity estimate (log intensity, higher = more binding, comparable within an allelic series)
[12]
  binding signal: 9.51 upbm affinity estimate (log intensity, higher = more binding, comparable within an allelic series)
[13]
  binding signal: 9.47 upbm affinity estimate (log intensity, higher = more binding, comparable within an allelic series)

## ATTATTAC
[14]
  binding signal: 10 upbm affinity estimate (log intensity, higher = more binding, comparable within an allelic series)
[15]
  binding signal: 12.5 upbm affinity estimate (log intensity, higher = more binding, comparable within an allelic series)
[16]
  binding signal: 11.2 upbm affinity estimate (log intensity, higher = more binding, comparable within an allelic series)
[17]
  binding signal: 12.1 upbm affinity estimate (log intensity, higher = more binding, comparable within an allelic series)
[18]
  binding signal: 10 upbm affinity estimate (log intensity, higher = more binding, comparable within an allelic series)
[19]
  binding signal: 12.6 upbm affinity estimate (log intensity, higher = more binding, comparable within an allelic series)
[20]
  binding signal: 12.5 upbm affinity estimate (log intensity, higher = more binding, comparable within an allelic series)
[21]
  binding signal: 11.6 upbm affinity estimate (log intensity, higher = more binding, comparable within an allelic series)
[22]
  binding signal: 11 upbm affinity estimate (log intensity, higher = more binding, comparable within an allelic series)
[23]
  binding signal: 8.99 upbm affinity estimate (log intensity, higher = more binding, comparable within an allelic series)
[24]
  binding signal: 11.7 upbm affinity estimate (log intensity, higher = more binding, comparable within an allelic series)

## AACCGATT
[1]
  binding signal: 10.1 upbm affinity estimate (log intensity, higher = more binding, comparable within an allelic series)
[3]
  binding signal: 10.3 upbm affinity estimate (log intensity, higher = more binding, comparable within an allelic series)

## ATTTATTG
[14]
  binding signal: 9.87 upbm affinity estimate (log intensity, higher = more binding, comparable within an allelic series)
[15]
  binding signal: 12.5 upbm affinity estimate (log intensity, higher = more binding, comparable within an allelic series)
[17]
  binding signal: 12.4 upbm affinity estimate (log intensity, higher = more binding, comparable within an allelic series)
[25]
  binding signal: 11.2 upbm affinity estimate (log intensity, higher = more binding, comparable within an allelic series)
[26]
  binding signal: 11.9 upbm affinity estimate (log intensity, higher = more binding, comparable within an allelic series)
[19]
  binding signal: 12.7 upbm affinity estimate (log intensity, higher = more binding, comparable within an allelic series)
[10]
  binding signal: 10.9 upbm affinity estimate (log intensity, higher = more binding, comparable within an allelic series)
[20]
  binding signal: 12.6 upbm affinity estimate (log intensity, higher = more binding, comparable within an allelic series)
[8]
  binding signal: 12.2 upbm affinity estimate (log intensity, higher = more binding, comparable within an allelic series)
[21]
  binding signal: 11.7 upbm affinity estimate (log intensity, higher = more binding, comparable within an allelic series)
[9]
  binding signal: 12 upbm affinity estimate (log intensity, higher = more binding, comparable within an allelic series)
[27]
  binding signal: 11.6 upbm affinity estimate (log intensity, higher = more binding, comparable within an allelic series)
[22]
  binding signal: 11.2 upbm affinity estimate (log intensity, higher = more binding, comparable within an allelic series)

## CCATTAAA
[14]
  binding signal: 10.1 upbm affinity estimate (log intensity, higher = more binding, comparable within an allelic series)
[15]
  binding signal: 13 upbm affinity estimate (log intensity, higher = more binding, comparable within an allelic series)
[16]
  binding signal: 11.5 upbm affinity estimate (log intensity, higher = more binding, comparable within an allelic series)
[17]
  binding signal: 12.5 upbm affinity estimate (log intensity, higher = more binding, comparable within an allelic series)
[18]
  binding signal: 9.87 upbm affinity estimate (log intensity, higher = more binding, comparable within an allelic series)
[26]
  binding signal: 12.4 upbm affinity estimate (log intensity, higher = more binding, comparable within an allelic series)
[19]
  binding signal: 13.1 upbm affinity estimate (log intensity, higher = more binding, comparable within an allelic series)
[10]
  binding signal: 10.6 upbm affinity estimate (log intensity, higher = more binding, comparable within an allelic series)
[20]
  binding signal: 13 upbm affinity estimate (log intensity, higher = more binding, comparable within an allelic series)
[8]
  binding signal: 11.9 upbm affinity estimate (log intensity, higher = more binding, comparable within an allelic series)
[21]
  binding signal: 12.2 upbm affinity estimate (log intensity, higher = more binding, comparable within an allelic series)
[28]
  binding signal: 12.2 upbm affinity estimate (log intensity, higher = more binding, comparable within an allelic series)
[9]
  binding signal: 11.6 upbm affinity estimate (log intensity, higher = more binding, comparable within an allelic series)
[27]
  binding signal: 12.2 upbm affinity estimate (log intensity, higher = more binding, comparable within an allelic series)
[22]
  binding signal: 11.1 upbm affinity estimate (log intensity, higher = more binding, comparable within an allelic series)
[29]
  binding signal: 11.9 upbm affinity estimate (log intensity, higher = more binding, comparable within an allelic series)
[23]
  binding signal: 8.59 upbm affinity estimate (log intensity, higher = more binding, comparable within an allelic series)
[30]
  binding signal: 10.9 upbm affinity estimate (log intensity, higher = more binding, comparable within an allelic series)
[31]
  binding signal: 11.8 upbm affinity estimate (log intensity, higher = more binding, comparable within an allelic series)
[24]
  binding signal: 12 upbm affinity estimate (log intensity, higher = more binding, comparable within an allelic series)
